The values that follow come from PubChem BioAssay.

Active and inactive are the calls of the source. Unless noted, how the calls were made is not given here.

Assay [1] deals with Wnt5a (protein binding on small-molecule microarray). The experiment in a line: Wnt5a binders on small-molecule microarray, primary screen, biophysical, 635/667 nm fluorescence (AID 1142).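 Further: fluorescence read at 667 nm with signal to noise per printed feature.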 The note with it: 635 nm fluorescence, higher = more signal.
Assay [2] is described as follows: cell viability in Huh7 cells, primary screen, cytotoxicity control for HCV replication inhibitor project, CellTiter-Glo luminescence, basal, 48 h (AID 1143).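 Further: Huh7 hepatoma cells carrying a hepatitis C replication reporter with no stimulus; test concentration not given here.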 The conditions noted are these: Huh7 HCV replicon, higher = more signal, called active from +8 up or from −8 down.
Assay [3] is described as follows: P. aeruginosa biofilm formation inhibitors, primary screen, PAO1 strain, BacTiter-Glo luminescence, LB-PBS (AID 1144). The conditions noted are these: 12 h, higher = more signal.
The nature of assay [4]: CREB reporter modulators without forskolin, primary screen, cell-based, PC12, CRE-LacZ reporter, unstimulated (AID 1145). The note with it: no forskolin, luminescence, 4.5 h, higher = more signal, called active from +8 up or from −8 down.
Assay [5] can be described thus: CREB reporter modulators under forskolin, primary screen, cell-based, PC12, CRE-LacZ reporter, forskolin-stimulated (AID 1146).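 Further: PC12 cells with 6xCRE LacZ reporter stimulated by forskolin 10 µM; beta-galactosidase reporter signal reflecting CREB driven transcription.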 The conditions noted are these: luminescence, 4.5 h, higher = more signal, called active from +8 up or from −8 down.
Assay [6] addresses Streptavidin (Streptomyces avidinii) (UniProt P22629). The experiment in a line: streptavidin binders on small-molecule microarray, primary screen, artefact control for SMM compound annotation, biophysical, 635/667 nm fluorescence (AID 1147).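 Further: signal reflects streptavidin binding to arrayed compounds as a control protein.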 The note with it: streptavidin binding, higher = more signal.
Assay [7] can be described thus: small-molecule binders of probe aInhba, primary screen, biochemical, small-molecule microarray, 635/667 nm fluorescence (AID 1148).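 Further: score merges 667nm spot fluorescence with signal-to-noise for antibody binding to printed compounds.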 The note with it: higher = more signal.
The target in assay [8] is Torsin-1A (Homo sapiens) (UniProt O14656). The experiment in a line: torsin A binders from cell lysate, primary screen, small-molecule microarray, wild-type, 635/667 nm (AID 1149). The conditions noted are these: COS7 hTOR1A-WT lysate, 635 nm fluorescence, higher = more signal.
Torsin-1A (Homo sapiens), sequence (O14656 whole entry, looked up): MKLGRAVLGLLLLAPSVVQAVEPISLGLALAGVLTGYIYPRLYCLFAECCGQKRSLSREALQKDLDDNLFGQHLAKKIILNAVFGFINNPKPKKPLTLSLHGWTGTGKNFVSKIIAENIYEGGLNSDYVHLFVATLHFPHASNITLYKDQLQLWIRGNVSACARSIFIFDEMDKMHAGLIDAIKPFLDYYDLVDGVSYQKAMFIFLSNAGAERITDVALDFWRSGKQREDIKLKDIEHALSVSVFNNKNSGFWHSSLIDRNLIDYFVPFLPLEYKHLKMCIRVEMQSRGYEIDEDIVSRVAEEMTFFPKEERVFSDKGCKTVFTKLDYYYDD
Assay [9] shares this target. The experiment in a line: small-molecule binders of mutant TOR1A in lysate, primary screen, cell lysate, small-molecule microarray, COS7 lysate, 635/667 nm fluorescence (AID 1150).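 Further: score pools 667 nm emission and signal to noise measuring lysate protein binding.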 The note with it: COS7 hTOR1A mutant lysate, 635 nm fluorescence, higher = more signal.
In assay [10] the test system is Sonic hedgehog protein (Shh). The experiment in a line: small-molecule binders of Shh protein, primary screen, biochemical, small-molecule microarray, 635/667 nm fluorescence (AID 1151).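 Further: Shh protein binding to compounds spotted on small-molecule microarray slides; score combines spot fluorescence intensity with signal-to-noise across triplicate slides.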 The conditions noted are these: small-molecule microarray binding, 635 nm fluorescence; higher = more signal.
Assay [11] is described as follows: E. coli DRC41 culture turbidity changes, primary screen, E. coli filamentation inducer project, strain DRC41, OD650, 48 h (AID 1152).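 Further: E. coli MC1000 strain DRC41 lacking acrAB efflux pump and sulA.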 The conditions noted are these: E. coli DRC41 (acrAB sulA), higher = more signal, called active from +8 up or from −8 down.
Assay [12] can be described thus: small-molecule binders of probe aLefty1, primary screen, biochemical, small-molecule microarray, 635/667 nm fluorescence (AID 1153).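 Further: score merges spot fluorescence with signal-to-noise ratio from the scanned slide images.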 The note with it: higher = more signal.
Assay [13] can be described thus: PSAC antagonists in infected red cells, primary screen, cell-based, P. falciparum Indochina, OD700, 1 h (AID 1154). The conditions noted are these: P. falciparum Indochina infected RBC osmotic lysis, higher = more signal, called active from +8 up or from −8 down.
Assay [14] can be described thus: PSAC antagonists in infected red cells, primary screen, cell-based, P. falciparum Indochina, OD700, 2 h (AID 1155).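 Further: lysis reports solute entry through the parasite surface anion channel PSAC; channel blockers reduce lysis of infected cells.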 The note with it: P. falciparum Indochina infected erythrocytes, osmotic lysis OD700; higher = more signal, called active from +8 up or from −8 down.
Assay [15] can be described thus: osmotic lysis modulators in infected erythrocytes, primary screen, PSAC antagonist project, cell-based, P. falciparum Indochina, OD700, 3 h (AID 1156). The note with it: higher = more signal, called active from +8 up or from −8 down.
Assay [16] can be described thus: PSAC antagonists in infected red cells, primary screen, cell-based, P. falciparum Indochina, OD700, 18 h (AID 1157). The note with it: P. falciparum Indochina infected erythrocytes, osmotic lysis OD700, 18 h; higher = more signal, called active from +8 up or from −8 down.
A short description of assay [17]: modulators of S6 phosphorylation in cells, primary screen, cell-based, A549, cytoblot, luminescence, serum-stimulated (AID 1158).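 Further: serum-stimulated A549 lung adenocarcinoma cells; signal is phosphorylated S6 detected by cytoblot immunostaining with HRP secondary.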 The conditions noted are these: A549 phospho-S6 cytoblot, 5 h, higher = more signal.
The target of assay [18] is NADPH oxidase 2 (Homo sapiens) (UniProt P04839). The experiment in a line: NOX2-dependent H2O2 signal modulators, primary screen, NOX inhibitor project, cell-based, HEK293-NOX2, PMA-stimulated, Amplex Red fluorescence (AID 1159). Further: test concentration not given here. The conditions noted are these: 45 min, higher = more signal, called active from +8 up or from −8 down.
NADPH oxidase 2 (Homo sapiens), sequence (P04839 whole entry, looked up): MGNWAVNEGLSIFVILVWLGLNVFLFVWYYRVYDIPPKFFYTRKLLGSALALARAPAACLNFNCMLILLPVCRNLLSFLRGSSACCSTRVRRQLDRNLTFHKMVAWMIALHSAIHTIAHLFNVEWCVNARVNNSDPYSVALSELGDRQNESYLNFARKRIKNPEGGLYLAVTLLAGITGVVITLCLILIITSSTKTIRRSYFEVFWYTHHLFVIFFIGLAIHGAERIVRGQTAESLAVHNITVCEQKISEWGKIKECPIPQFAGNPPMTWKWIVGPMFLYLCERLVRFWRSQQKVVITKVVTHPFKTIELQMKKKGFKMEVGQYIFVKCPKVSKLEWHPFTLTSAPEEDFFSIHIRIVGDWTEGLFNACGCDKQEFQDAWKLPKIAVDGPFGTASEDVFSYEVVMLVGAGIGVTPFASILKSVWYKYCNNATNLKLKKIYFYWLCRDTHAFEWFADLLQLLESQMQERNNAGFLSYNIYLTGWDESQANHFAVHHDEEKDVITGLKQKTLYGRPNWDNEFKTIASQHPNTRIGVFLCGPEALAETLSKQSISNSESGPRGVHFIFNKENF
For assay [19], the target named is NADPH oxidase 4 (Homo sapiens) (UniProt Q9NPH5). The experiment in a line: NOX4-dependent H2O2 signal modulators, primary screen, NOX inhibitor project, cell-based, HEK293-NOX4, tetracycline-induced, Amplex Red fluorescence (AID 1160). The conditions noted are these: 45 min, higher = more signal, called active from +8 up or from −8 down.
NADPH oxidase 4 (Homo sapiens), sequence (Q9NPH5 whole entry, looked up): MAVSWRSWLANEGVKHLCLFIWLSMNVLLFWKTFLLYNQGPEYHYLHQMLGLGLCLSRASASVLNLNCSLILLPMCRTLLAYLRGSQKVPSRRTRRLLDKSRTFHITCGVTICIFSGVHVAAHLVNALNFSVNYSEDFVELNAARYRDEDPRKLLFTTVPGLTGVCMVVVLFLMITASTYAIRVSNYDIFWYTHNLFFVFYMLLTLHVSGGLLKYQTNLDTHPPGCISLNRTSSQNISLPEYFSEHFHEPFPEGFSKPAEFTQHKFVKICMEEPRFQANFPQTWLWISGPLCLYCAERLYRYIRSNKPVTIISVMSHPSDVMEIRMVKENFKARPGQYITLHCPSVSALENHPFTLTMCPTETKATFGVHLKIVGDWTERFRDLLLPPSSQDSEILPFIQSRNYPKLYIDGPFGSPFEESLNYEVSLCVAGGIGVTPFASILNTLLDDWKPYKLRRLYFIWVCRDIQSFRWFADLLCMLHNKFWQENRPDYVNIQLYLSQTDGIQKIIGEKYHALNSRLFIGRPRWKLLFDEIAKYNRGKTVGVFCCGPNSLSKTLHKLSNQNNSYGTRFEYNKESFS
Assay [20] addresses NADPH oxidase 5 (Homo sapiens) (UniProt Q96PH1). The experiment in a line: NOX5-dependent H2O2 signal modulators, primary screen, NOX inhibitor project, cell-based, HEK293-NOX5, Amplex Red fluorescence (AID 1161). The conditions noted are these: HEK293-NOX5, ionomycin, 45 min, higher = more signal.

NADPH oxidase 5 (Homo sapiens), sequence (Q96PH1 whole entry, looked up): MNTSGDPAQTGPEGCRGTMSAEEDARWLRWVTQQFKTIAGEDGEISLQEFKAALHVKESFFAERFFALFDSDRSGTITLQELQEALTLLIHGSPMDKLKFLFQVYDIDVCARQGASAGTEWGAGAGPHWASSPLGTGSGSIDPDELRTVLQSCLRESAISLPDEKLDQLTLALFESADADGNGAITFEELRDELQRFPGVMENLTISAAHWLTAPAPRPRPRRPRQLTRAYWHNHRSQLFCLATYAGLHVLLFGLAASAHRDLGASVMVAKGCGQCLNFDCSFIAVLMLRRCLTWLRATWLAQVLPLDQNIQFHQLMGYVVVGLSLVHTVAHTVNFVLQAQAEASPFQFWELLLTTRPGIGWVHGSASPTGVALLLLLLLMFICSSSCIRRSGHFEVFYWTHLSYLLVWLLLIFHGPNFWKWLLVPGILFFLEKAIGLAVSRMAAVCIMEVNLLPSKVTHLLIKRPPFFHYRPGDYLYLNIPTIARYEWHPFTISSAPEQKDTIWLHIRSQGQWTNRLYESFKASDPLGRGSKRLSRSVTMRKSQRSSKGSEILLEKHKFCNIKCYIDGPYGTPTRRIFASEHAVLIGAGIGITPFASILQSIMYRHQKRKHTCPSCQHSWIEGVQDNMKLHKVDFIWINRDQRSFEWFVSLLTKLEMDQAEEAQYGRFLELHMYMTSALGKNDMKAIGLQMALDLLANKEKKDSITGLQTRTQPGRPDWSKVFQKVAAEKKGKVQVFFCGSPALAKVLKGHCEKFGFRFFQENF
Streptavidin (Streptomyces avidinii), sequence (P22629 whole entry, looked up): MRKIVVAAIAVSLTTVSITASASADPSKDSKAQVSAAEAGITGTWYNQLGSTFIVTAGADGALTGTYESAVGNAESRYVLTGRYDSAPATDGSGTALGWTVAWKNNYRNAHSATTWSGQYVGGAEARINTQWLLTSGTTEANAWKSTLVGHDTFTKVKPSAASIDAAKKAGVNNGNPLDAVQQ

With `CCN1C(=O)[C@H]2[C@H]3[C@H](O)[C@H](O)CC(=NOC[C@@H](O)COCc4ccco4)[C@H]3CC[C@H]2C1=O`, the composite z-score in assay [1] is -0.13; in [6] it was -1.09; in assay [7], -0.241; in the assay with Torsin-1A (Homo sapiens) [8], 3.04; with Torsin-1A (Homo sapiens) [9] it was 2.87; in assay [10], 1.97. The composite z-score in [12] is -0.22. The z-score in [2] is 0.337 (inactive); in assay [3] it was -0.388 (inactive); in [4], -0.926 (inactive); in assay [5] it was -0.541 (inactive); in assay [11], 0.537 (inactive); in [13] it was -0.392 (inactive). Further, the z-score was -0.025 (inactive) in assay [14]; -0.468 (inactive) in [15]; 0.108 (inactive) in assay [16]; -0.18 in assay [17]; -7.58 (inactive) in [18]; 0.0462 (inactive) in assay [19]. The z-score in assay [20] was found to be 0.262.
As for `COc1cccc([C@H](O)Cn2cc(-c3ccc(CON=C(C)C)cc3)nn2)c1`, the composite z-score is -0.0033 in assay [1]; -0.207 in assay [6]; 0.0082 in [7]; 0.0944 with Torsin-1A (Homo sapiens) [8]; 0.271 in the assay with Torsin-1A (Homo sapiens) [9]; -0.348 in assay [10]. Moreover, the composite z-score in assay [12] is -0.103. Also, the z-score in [2] was -0.385 (inactive); in assay [3] it was -0.24 (inactive); in assay [4], 1.55 (inactive); in assay [5], -0.222 (inactive); in assay [11], 0.697 (inactive); in [13], 25.6 (active). For the same compound, the z-score was 12.2 (active) in assay [14]; 0.99 (inactive) in assay [15]; 1.54 (inactive) in assay [16]; -1.07 in [17]; 0.0342 (inactive) in [18]; -0.0373 (inactive) in assay [19]. This compound also yielded a z-score in [20] of -0.169.
Take `CC(=O)OC[C@H]1O[C@H](CCON=C(C)C)C=C[C@@H]1OC(C)=O`: the composite z-score was 0.0141 in assay [1]; 0.17 in [6]; -0.038 in assay [7]; -0.0297 in the assay with Torsin-1A (Homo sapiens) [8]; -0.115 with Torsin-1A (Homo sapiens) [9]; 0.427 in [10]. The compound further yielded a composite z-score in assay [12] of -0.0412. Also, the z-score in [2] was 0.702 (inactive); in [3] it was 0.249 (inactive); in [4], -0.715 (inactive); in [5], 0.383 (inactive); in assay [11] it was -1.66 (inactive); in assay [13], 0.158 (inactive). Moreover, the z-score in assay [14] is 0.328 (inactive); in [15], -0.599 (inactive); in assay [16] it was 0.196 (inactive); in assay [17], -0.71; in assay [18] it was 0.0813 (inactive); in assay [19], 0.151 (inactive). Moreover, the z-score in assay [20] was -0.227.
For the compound `CCOC(=O)[C@H](CC(C)C)NC(=O)CCC1CC(OC(=O)NCCc2ccc(F)cc2)CC2(CCCC(COC(=O)NCCCN3CCCC3=O)O2)O1` (stereo not given in full), the composite z-score in assay [1] is 0.189; in [6], 0.484; in assay [7], -0.0195; in the assay with Torsin-1A (Homo sapiens) [8], 1.66; with Torsin-1A (Homo sapiens) [9], 0.1; in assay [10], 0.894. Moreover, the composite z-score in [12] was -0.28. The z-score in [2] was 0.378 (inactive); in [3], -0.31 (inactive); in [4], 0.109 (inactive); in [5] it was 0.319 (inactive); in assay [11] it was -0.237 (inactive); in assay [13], 1.3 (inactive). Further, the z-score in assay [14] was 0.0591 (inactive); in assay [15], -0.172 (inactive); in [16], -0.194 (inactive); in assay [17], 0.181; in assay [18] it was 0.575 (inactive); in assay [19], 0.775 (inactive). The compound further came in with a z-score in assay [20] of 0.802.
`COc1ccc(O[C@H]2C=C[C@@H](c3ccccc3)O[C@@H]2CON=C(C)CCN2CCCc3nc(C)c(C)cc32)cc1`: the composite z-score in [1] is 0.0474; in assay [6], 0.294; in assay [7], -0.0079; with Torsin-1A (Homo sapiens) [8], 0.476; with Torsin-1A (Homo sapiens) [9] it was 0.46; in assay [10], 0.661. The same compound displayed a composite z-score in assay [12] of 0.0341. In addition, the z-score in assay [2] is -0.381 (inactive); in assay [3], -0.291 (inactive); in [4], 2.46 (inactive); in assay [5], 0.544 (inactive); in assay [11] it was 0.379 (inactive); in assay [13], 4.35 (inactive). The z-score is 0.711 (inactive) in assay [14]; 0.938 (inactive) in [15]; 0.588 (inactive) in assay [16]; -0.121 in [17]; -1.81 (inactive) in [18]; -0.049 (inactive) in assay [19]. Further, the z-score in assay [20] is -0.297.
